According to PubChem BioAssay (Tox21):
Values joined by “and” are separate entries in the source; they are usually repeats but may differ in a detail not shown here. Identical values can stand only once. Unmarked numbers belong to inactive results. Inconclusive results are not listed. Where a call stands in place of a potency, no number is given. Active and inactive are the calls of the source. Unless noted, calls follow the shape of the dose curve; as a rule, active = well fitted curve in the direction sought with a large enough effect in the repeat runs; inconclusive = weak or mixed curves; inactive = no such curve, though single readings can be large; an effect the other way counts as inactive or inconclusive.

Key:
[1] = A CellTox Green Cytotoxicity Assay to monitor cytotoxicity in HepG2 cells - 0 hour (AID 1224882); also: nearly all actives have a fitted effect of over 35% in size
Summary of the method: (§1)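 HepG2, 600 cells/well premixed w/ CellTox Green; 5 h settle, 37 C/5% CO2; pintool cpd add (DMSO); 37 C, 40 h; fluorescence read at 0, 8, 16, 24, 32, 40 h.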

[2] = A CellTox Green Cytotoxicity Assay to monitor cytotoxicity in HepG2 cells - 32 hour (AID 1224883); also: nearly all actives have a fitted effect of over 50% in size; also: potency is read from the fitted curve at half-maximal effect
Summary of the method: as §1

[3] = A CellTox Green Cytotoxicity Assay to monitor cytotoxicity in HEK293 cells - 8 hour (AID 1224884); also: nearly all actives have a fitted effect of over 35% in size
Summary of the method: (§2)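 Read-out: fluorescence of a cell-impermeant cyanine dye staining DNA of dead cells, proportional to cytotoxicity. HEK293, 600 cells/well with reagent, compound (23 nL DMSO) added after 5 h; reads at 0, 8, 16, 24, 32, 40 h.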

[4] = qHTS RealTime-Glo MT Cell Viability Assay in HepG2 cells - 16 hour (AID 1224885); also: nearly all actives have a fitted effect of over 50% in size
Summary of the method: (§3)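 Cell number in HepG2 cultures estimated from NanoLuc luminescence generated by metabolic reduction of a prosubstrate by living cells. The homogeneous, nonlytic format allowed repeated reads at 0, 8, 16, 24, 32 and 40 h of compound exposure.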

[5] = qHTS RealTime-Glo MT Cell Viability Assay in HEK293 cells - 24 hour (AID 1224886); also: nearly all actives have a fitted effect of over 50% in size; also: potency is read from the fitted curve at half-maximal effect; as to activity change, negative = cytotoxicity: top concentration of the series differs between compounds
Summary of the method: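 Homogeneous bioluminescent viability format in HEK293 cells (600 cells/well). Following 5 h at 37 C/5% CO2, 23 nL compound was pintooled; the signal was measured repeatedly during 40 h incubation.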

[6] = qHTS RealTime-Glo MT Cell Viability Assay in HEK293 cells - 8 hour (AID 1224887); also: nearly all actives have a fitted effect of over 50% in size; also: potency is read from the fitted curve at half-maximal effect; as to activity change, negative = cytotoxicity: top concentration of the series differs between compounds
Summary of the method: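 Luminescence readout at each listed time point; HEK293, 600 cells/well, RealTime-Glo MT reagent added with cells; compounds pinned (23 nL in DMSO) after 5 h at 37 C; continuous culture at 37 C.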

[7] = A CellTox Green Cytotoxicity Assay to monitor cytotoxicity in HEK293 cells - 16 hour (AID 1224888); also: nearly all actives have a fitted effect of over 35% in size
Summary of the method: as §2

[8] = qHTS RealTime-Glo MT Cell Viability Assay in HepG2 cells - 0 hour (AID 1224889); also: nearly all actives have a fitted effect of over 50% in size
Summary of the method: as §3

[9] = A CellTox Green Cytotoxicity Assay to monitor cytotoxicity in HepG2 cells - 8 hour (AID 1224890); also: nearly all actives have a fitted effect of over 45% in size
Summary of the method: as §1

[10] = qHTS assay to identify small molecule antagonists of the estrogen receptor alpha (ER-alpha) signaling pathway using the BG1 cell line in the presence of 0.1 nM 17-beta-estradiol - cell viability counter screen (AID 1259241); also: nearly all actives have a fitted effect of over 40% in size; also: potency is read from the fitted curve at half-maximal effect
Summary of the method: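 Live-cell protease activity (CellTiter-Fluor fluorescence, 30 min) was read in the same wells after VM7Luc4E2 cells had been exposed to compounds with 0.1 nM 17beta-estradiol for 22 hr at 37C.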

[11] = qHTS assay to identify small molecule antagonists of the androgen receptor (AR) signaling pathway using the MDA cell line in the presence of 0.5 nM R1881 - cell viability counter screen (AID 1259242); also: nearly all actives have a fitted effect of over 45% in size; also: potency is read from the fitted curve at half-maximal effect
Summary of the method: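 Live-cell protease fluorescence, CellTiter-Fluor, 30 min at 37C. Cells: MDA-kb2, 3,000/well, preincubated 5 hr. Compounds plus 0.5 nM R1881 final, 16 hr, 37C, 0% CO2.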

[12] = target: Estrogen receptor (Homo sapiens) (UniProt P03372); assay: qHTS assay to identify small molecule antagonists of the estrogen receptor alpha (ER-alpha) signaling pathway using the BG1 cell line in the presence of 0.1 nM 17-beta-estradiol (AID 1259244); also: nearly all actives have a fitted effect of over 50% in size; also: potency is read from the fitted curve at half-maximal effect
Chain of Estrogen receptor (Homo sapiens) (P03372 whole entry, looked up): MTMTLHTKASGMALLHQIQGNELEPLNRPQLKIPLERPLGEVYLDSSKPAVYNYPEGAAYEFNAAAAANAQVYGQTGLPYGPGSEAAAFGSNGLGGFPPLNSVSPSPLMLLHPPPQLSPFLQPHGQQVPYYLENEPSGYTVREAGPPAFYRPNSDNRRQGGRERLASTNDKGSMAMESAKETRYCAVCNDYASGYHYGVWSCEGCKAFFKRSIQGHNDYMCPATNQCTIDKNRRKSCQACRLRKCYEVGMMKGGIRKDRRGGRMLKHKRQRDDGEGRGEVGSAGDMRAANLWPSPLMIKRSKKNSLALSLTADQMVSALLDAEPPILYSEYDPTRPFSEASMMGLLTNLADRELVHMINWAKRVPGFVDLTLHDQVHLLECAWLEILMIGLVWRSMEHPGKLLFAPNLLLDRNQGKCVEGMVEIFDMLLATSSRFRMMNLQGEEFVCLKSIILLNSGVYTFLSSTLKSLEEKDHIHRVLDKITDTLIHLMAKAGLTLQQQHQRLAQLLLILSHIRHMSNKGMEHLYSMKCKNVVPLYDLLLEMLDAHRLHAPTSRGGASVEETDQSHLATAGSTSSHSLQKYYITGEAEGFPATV
Summary of the method: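 Luminescence after ONE-Glo (30 min, room temperature) measured ERE-luciferase activity in VM7Luc4E2 cells treated 22 h with compound and 0.1 nM final 17beta-estradiol as stimulator.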

[13] = qHTS assay to identify small molecule HDAC inhibitors (AID 1259364); also: potency is read from the fitted curve at half-maximal effect;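 also: wild-type HCT-116 cells with endogenous class I/II HDAC activity; nearly all actives have a fitted effect of over 45% in size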; as to activity change, negative = inhibition: top concentration of the series differs between compounds
Summary of the method: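 HCT-116 (wild type), 1,500 cells/well, overnight; compound 2 hr 37C 5% CO2; HDAC-Glo I/II reagent 30 min RT; luminescence readout.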

[14] = qHTS assay to identify small molecule HDAC inhibitors - cell viability counter screen (AID 1259365)
Summary of the method: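 HCT-116 (wild type), 1,500 cells/well, overnight 37C/5% CO2; compound in DMSO 2hr; CellTiter-Glo 30min RT; luminescence read.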

[15] = qHTS assay to identify small molecule agonists of the sonic hedgehog signaling (Shh) pathway - cell viability counter screen (AID 1259366); also: nearly all actives have a fitted effect of over 50% in size; also: potency is read from the fitted curve at half-maximal effect
Summary of the method: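 CellTiter-Fluor fluorescence read-out, 1 hr at 37C, added after 23hr compound exposure. Cells: 3T3 Gli1-Luc, an NIH/3T3 clone with stably integrated Gli1-Luc reporter, plated 4hr before compound.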

[16] = qHTS assay to identify small molecule antagonists of the sonic hedgehog signaling (Shh) pathway - cell viability counter screen (AID 1259367); also: nearly all actives have a fitted effect of over 55% in size; also: potency is read from the fitted curve at half-maximal effect
Summary of the method: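 CellTiter-Fluor signal in conditioned medium-stimulated 3T3 Gli1-Luc cells, 23 hr compound exposure, 37C.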

[17] = qHTS assay to identify small molecule agonists of the sonic hedgehog signaling (Shh) pathway (AID 1259368; calls by dose curve; also: nearly all actives have a fitted effect of over 15% in size; also: potency is read from the fitted curve at half-maximal effect;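 as to activity change: NIH/3T3-derived 3T3Gli1-Luc cells carrying a stable Gli1-driven firefly luciferase reporter; series mostly up to about 92 µM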)
Summary of the method: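 Read-out: firefly luciferase luminescence from a Gli1 response element reporter stably integrated in NIH/3T3-derived 3T3Gli1-Luc cells, measured 30 min at room temperature after reagent addition. Compound exposure lasted 24 hr at 37 C, 5% CO2.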

[18] = qHTS assay to identify small molecule phospholipidosis (PLD) inducers (AID 1259344; active = well fitted curve in the direction sought with a large enough effect; an effect the other way counts as inactive or inconclusive)
Summary of the method: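 Accumulated phospholipid, stained red by LipidTOX during 24 h compound treatment of HepG2 cells at 37 C, is quantified from images as pit number and intensity, normalised per cell using Hoechst-stained nuclei.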

[19] = A CellTox Green Cytotoxicity Assay to monitor cytotoxicity in HEK293 cells - 32 hour (AID 1224881); also: nearly all actives have a fitted effect of over 40% in size; also: potency is read from the fitted curve at half-maximal effect
Summary of the method: as §2

## OC/C=C/CO
[1]
  Potency: inactive
[2]
  Potency: inactive
[3]
  Potency: inactive
[4]
  Potency: inactive
[5]
  Potency: inactive
[6]
  Potency: inactive
[7]
  Potency: inactive
[8]
  Potency: inactive
[9]
  Potency: inactive
[10]
  Potency: inactive
[11]
  Potency: inactive
[12]
  Potency: inactive
[13]
  Potency: inactive
[14]
  Potency: inactive
[15]
  Potency: inactive
[16]
  Potency: inactive
[17]
  Potency: inactive

## C[C@H]1NCc2cc(-c3ccc4c(=O)c(C(=O)O)cn(C5CC5)c4c3OC(F)F)ccc21
[1]
  cytotoxicity: -0.836% [at 15.8 µM]
[2]
  cytotoxicity increase: -4.67% [at 15.8 µM]
[3]
  cytotoxicity increase: -4.13% [at 15.8 µM]
[4]
  activity change, negative = cytotoxic: -14.5% [at 15.8 µM]
[5]
  activity change, negative = cytotoxicity: -3.25% [at 15.8 µM]
[6]
  activity change, negative = cytotoxicity: -3.93% [at 15.8 µM]
[7]
  activity change: -0.109% [at 15.8 µM, hits give high values]
[8]
  activity change, negative = cytotoxicity: -7.36% [at 15.8 µM]
[9]
  cytotoxicity increase: 1.89% [at 15.8 µM]
[10]
  activity change, negative = cytotoxicity: -0.503% [at 19 µM]
[11]
  viability change, negative = cytotoxic: -0.218% [at 19 µM]
[12]
  activity change, negative = inhibition: -8.57% [at 19 µM]
[18]
  Potency: inactive
[13]
  activity change, negative = inhibition: -0.849% [at 19 µM]
[14]
  activity change, negative = cytotoxicity: 0.0413% [at 19 µM]
[15]
  viability change, negative = cytotoxic: 2.18% [at 19 µM]
[16]
  viability change, negative = cytotoxic: -2.69% [at 19 µM]
[17]
  activity change: -0.818% [at 18.9 µM, hits give high values]

## S=c1nccc[nH]1
[1]
  Potency: inactive
[2]
  Potency: inactive
[3]
  Potency: inactive
[4]
  Potency: inactive
[5]
  Potency: inactive
[6]
  Potency: inactive
[7]
  Potency: inactive
[8]
  Potency: inactive
[9]
  Potency: inactive
[10]
  Potency: inactive
[11]
  Potency: inactive
[12]
  Potency: inactive
[13]
  Potency: inactive
[14]
  Potency: inactive
[15]
  Potency: inactive
[16]
  Potency: inactive

## CC[N+](CC)(CC)CCOc1ccc(/C=C/c2ccccc2)cc1
[19]
  Potency: 6.74 µM (active)
[1]
  Potency: inactive
[3]
  Potency: inactive
[4]
  Potency: inactive
[6]
  Potency: inactive
[7]
  Potency: inactive
[8]
  Potency: inactive
[9]
  Potency: inactive
[10]
  Potency: inactive
[12]
  Potency: 13.3 µM (active)
[18]
  Potency: inactive
[13]
  Potency: inactive
[14]
  Potency: inactive
[15]
  Potency: inactive
[16]
  Potency: inactive
[17]
  Potency: inactive

## O=C1NC(=O)[C@@H]2CC=CC[C@H]12
[19]
  Potency: inactive
[1]
  Potency: inactive
[3]
  Potency: inactive
[5]
  Potency: inactive
[6]
  Potency: inactive
[7]
  Potency: inactive
[9]
  Potency: inactive
[10]
  Potency: inactive
[11]
  Potency: inactive
[13]
  Potency: inactive
[14]
  Potency: inactive
[15]
  Potency: inactive
[16]
  Potency: inactive

## CC1=Nc2ccccc2C1(C)C
[19]
  Potency: inactive
[2]
  Potency: 43.7 µM (active)
[3]
  Potency: inactive
[5]
  Potency: inactive
[6]
  Potency: inactive
[7]
  Potency: inactive
[8]
  Potency: inactive
[10]
  Potency: inactive
[11]
  Potency: inactive
[12]
  Potency: inactive
[13]
  Potency: inactive
[14]
  Potency: inactive
[15]
  Potency: inactive
[17]
  Potency: inactive

## CC(C)(C)C1CCC(=O)CC1
[1]
  Potency: inactive
[2]
  Potency: inactive
[3]
  Potency: inactive
[4]
  Potency: inactive
[5]
  Potency: inactive
[6]
  Potency: inactive
[7]
  Potency: inactive
[8]
  Potency: inactive
[9]
  Potency: inactive
[10]
  Potency: inactive
[11]
  Potency: inactive
[12]
  Potency: inactive
[13]
  Potency: inactive
[14]
  Potency: inactive
[15]
  Potency: inactive

## Cc1ccc(N/N=c2\c(=O)cc/c(=N\Nc3ccc(S(=O)(=O)O)cc3)c2=O)c(C)c1
[1]
  Potency: inactive
[2]
  Potency: inactive
[3]
  Potency: inactive
[4]
  Potency: inactive
[5]
  Potency: inactive
[6]
  Potency: inactive
[7]
  Potency: inactive
[9]
  Potency: inactive
[10]
  Potency: 27.3 µM (active)
[11]
  Potency: 48.6 µM (active)
[13]
  Potency: 19.3 µM (active)
[14]
  Potency: inactive
[15]
  Potency: 30.6 µM (active)
[16]
  Potency: 27.3 µM (active)

## OC12N=C(c3ccccc3)SC1Cc1cc(Cl)ccc12 (stereo unspecified)
[19]
  Potency: inactive
[1]
  Potency: inactive
[3]
  Potency: inactive
[6]
  Potency: inactive
[7]
  Potency: inactive
[8]
  Potency: inactive
[9]
  Potency: inactive
[10]
  Potency: inactive
[11]
  Potency: inactive
[12]
  Potency: inactive
[13]
  Potency: 27.3 µM (active)
[14]
  Potency: inactive
[15]
  Potency: inactive
[16]
  Potency: inactive
[17]
  Potency: 2.73 µM (active)

## O=C(O)[C@H](O)[C@@H](O)[C@H](O[C@@H]1O[C@H](CO)[C@H](O)[C@H](O)[C@H]1O)[C@H](O)CO
[1]
  Potency: inactive
[2]
  Potency: inactive
[3]
  Potency: inactive
[4]
  Potency: inactive
[5]
  Potency: inactive
[6]
  Potency: inactive
[7]
  Potency: inactive
[8]
  Potency: inactive
[9]
  Potency: inactive
[10]
  Potency: inactive
[11]
  Potency: inactive
[12]
  Potency: inactive
[18]
  Potency: inactive
[13]
  Potency: inactive
[15]
  Potency: inactive
[17]
  Potency: inactive

## Oc1ccccc1O
[1]
  Potency: inactive
[2]
  Potency: inactive
[3]
  Potency: inactive
[4]
  Potency: inactive
[5]
  Potency: 49.6 µM (active) and 24.5 µM (active)
[6]
  Potency: inactive
[7]
  Potency: inactive
[9]
  Potency: inactive
[11]
  Potency: inactive
[13]
  Potency: inactive
[14]
  Potency: inactive
[15]
  Potency: 9.81 µM (active) and 15.4 µM (active)
[16]
  Potency: 6.19 µM (active) and 15.4 µM (active)
[17]
  Potency: inactive

## Cc1c(C)c2c(c(C)c1O)CC[C@@](C)(CCC[C@H](C)CCC[C@H](C)CCCC(C)C)O2
[1]
  Potency: inactive
[2]
  Potency: inactive
[3]
  Potency: inactive
[4]
  Potency: inactive
[5]
  Potency: inactive
[6]
  Potency: inactive
[7]
  Potency: inactive
[8]
  Potency: inactive
[9]
  Potency: inactive
[10]
  Potency: inactive
[11]
  Potency: inactive
[12]
  Potency: inactive
[18]
  Potency: inactive
[13]
  Potency: inactive
[14]
  Potency: inactive
[15]
  Potency: inactive
[16]
  Potency: inactive
[17]
  Potency: inactive

## Cc1nc2n(c(=O)c1CCN1CCC(c3noc4cc(F)ccc34)CC1)CCCC2
[1]
  Potency: inactive
[2]
  Potency: inactive
[3]
  Potency: inactive
[4]
  Potency: inactive
[5]
  Potency: 3.38 µM (active)
[6]
  Potency: 3.01 µM (active)
[7]
  Potency: inactive
[9]
  Potency: inactive
[10]
  Potency: inactive
[11]
  Potency: inactive
[18]
  Potency: inactive
[13]
  Potency: inactive
[14]
  Potency: inactive
[15]
  Potency: inactive
[16]
  Potency: inactive
